{"source": "PubChem BioAssay (Tox21)", "note": "Values joined by “and” are separate entries in the source; they are usually repeats but may differ in a detail not shown here. Equal entries are not always repeated. Inconclusive results are not listed. Where a call stands in place of a potency, no number is given. Values without a mark were called inactive. Active and inactive are the calls of the source. Calls follow the shape of the dose curve; as a rule, active = well fitted inhibition curve with a large enough effect in the repeat runs; inconclusive = weak or mixed curves; inactive = no such curve, though single readings can be large or run the other way. Potency is read from the fitted curve at half-maximal effect.", "data": [{"biological_target": "Cytochrome P450 3A4 (Homo sapiens) (UniProt P08684)", "sequence (P08684 whole entry, looked up)": "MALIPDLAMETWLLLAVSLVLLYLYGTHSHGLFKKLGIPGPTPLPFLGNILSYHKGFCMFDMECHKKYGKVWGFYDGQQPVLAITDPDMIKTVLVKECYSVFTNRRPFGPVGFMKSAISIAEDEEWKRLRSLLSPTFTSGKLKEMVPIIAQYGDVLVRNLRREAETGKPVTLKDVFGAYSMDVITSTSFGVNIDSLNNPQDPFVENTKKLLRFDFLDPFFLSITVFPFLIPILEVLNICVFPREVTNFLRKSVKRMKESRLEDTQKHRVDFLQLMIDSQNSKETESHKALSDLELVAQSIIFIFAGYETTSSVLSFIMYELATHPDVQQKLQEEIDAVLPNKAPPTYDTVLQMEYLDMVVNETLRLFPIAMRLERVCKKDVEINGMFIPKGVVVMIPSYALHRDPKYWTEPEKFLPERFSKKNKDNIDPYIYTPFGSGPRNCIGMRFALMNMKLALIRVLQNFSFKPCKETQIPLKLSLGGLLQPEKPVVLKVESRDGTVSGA", "test": "Cytochrome P450 Family 3 Subfamily A Member 4 (CYP3A4) small molecule antagonists: luciferase reporter qHTS assay (AID 1671201); also: nearly all actives have a fitted effect of over 50% in size", "settings": "P450-Glo CYP3A4 enzyme, luciferin luminescence, 1 h; series mostly up to 115 µM", "excerpt": "National Center for Advancing Translational Sciences [NCATS]\nU.S. Environmental Protection Agency [EPA]\nNational Institutes of Environmental Health Sciences [NIEHS]\nNational Toxicology Program [NTP]\nU.S. Food and Drug Administration [FDA]\nCytochrome P450 (CYP) enzymes are membrane-bound hemeproteins that play a key role in metabolism of drugs and xenobiotics. Evaluation of the effect of chemicals on CYP isozymes is useful to minimize the adverse drug reactions and toxicities in drug development process. Tox21 chemicals were tested for their effect on CYP enzyme activities by using P450-Glo (TM) screening systems (Promega Corporation, Madison, WI). These systems provide a luminescent method containing proluciferin substrates and are converted to luciferin products by CYP isozymes. The luciferin products formed are detected with a luciferin detection reagent, and the amount of light produced is proportional to CYP activity. P450-Glo (TM) CYP3A4 screening system (Catalog. No. V9910) was used to detect the compounds that interfere in CYP3A4 activity. The positive control compound used for CYP3A4 assay is ketoconazole (Sigma-Aldrich, St. Louis, MO).\nTox21 Assay Protocol Summary:\nTwo ul of enzyme-substrate mix was dispensed into medium binding white/solid 1536-well plates (Greiner Bio-One North America Inc., Monroe, NC) using a BioRaptr Flying Reagent Dispenser (FRD, Beckman Coulter, Brea, CA). Compounds dissolved in DMSO and positive control (ketoconazole) were transferred to the assay plates at 23 nl using a Pintool station (Wako, San Diego, CA). The assay plates were incubated at room temperature for 10 min. Then 2 ul of NADPH regeneration solution was added to each well of the assay plates using an FRD and incubated at room temperature for 1 h. The reaction was stopped by adding 4 ul of detection reagent using an FRD and after 20 min incubation at room temperature the luminescence signal was measured using a ViewLux plate reader (Perkin Elmer, Shelton, CT). Data were expressed as relative luminescence units.", "values": [{"smiles": "Clc1ccc(C(c2ccc(Cl)cc2)C(Cl)Cl)cc1", "Potency": "inactive"}, {"smiles": "COC(=O)c1cc(Oc2ccc(Cl)cc2Cl)ccc1[N+](=O)[O-]", "Potency": "inactive"}, {"smiles": "CN=C=O", "Potency": "inactive"}, {"smiles": "Oc1cc(Cl)c(Cl)c(Cl)c1Cl", "Potency": "inactive"}, {"smiles": "COC(=O)c1ccccc1S(=O)(=O)NC(=O)Nc1nc(C)nc(OC)n1", "Potency": "inactive"}, {"smiles": "CC(Cc1ccccc1)N(C)Cc1ccco1", "note": "(stereo not given)", "Potency": "inactive"}, {"smiles": "CC(=O)[O][Pb]([c]1ccccc1)([c]1ccccc1)[c]1ccccc1", "Potency": "10 µM (active)"}, {"smiles": "O=S1(=O)OCC2C(CO1)C1(Cl)C(Cl)=C(Cl)C2(Cl)C1(Cl)Cl", "note": "(stereo not given)", "Potency": "0.224 µM (active)"}, {"smiles": "Cc1c([N+](=O)[O-])c(C)c([N+](=O)[O-])c(C(C)(C)C)c1[N+](=O)[O-]", "Potency": "inactive"}, {"smiles": "CCC(C)c1cccc(C(C)CC)c1O", "note": "(stereo not given)", "Potency": "28.3 µM (active)"}, {"smiles": "CCOC(=O)CCN(SN(C)C(=O)Oc1cccc2c1OC(C)(C)C2)C(C)C", "Potency": "10 µM (active)"}, {"smiles": "ClSC(Cl)(Cl)Cl", "Potency": "inactive"}, {"smiles": "CC(Cc1ccc(OCC(=O)O)cc1)NCC(O)c1csc(C(F)(F)F)n1", "note": "(stereo not given)", "Potency": "inactive"}, {"smiles": "O=C1C2(Cl)C3(Cl)C4(Cl)C(Cl)(Cl)C5(Cl)C3(Cl)C1(Cl)C5(Cl)C24Cl", "note": "(stereo not given)", "Potency": "2.78 µM (active) and 3.41 µM (active)"}, {"smiles": "Oc1cc(Cl)cc(Cl)c1", "Potency": "inactive"}, {"smiles": "CCn1cc[n+](C)c1", "note": "(tested in a mixture with another compound)", "Potency": "inactive"}, {"smiles": "CNC(C)(C)Cc1ccccc1", "Potency": "inactive"}, {"smiles": "O=C(NC(=O)c1c(F)cccc1F)Nc1ccc(Oc2ccc(C(F)(F)F)cc2Cl)cc1F", "Potency": "inactive"}, {"smiles": "CCC[CH2][Sn]([CH2]CCC)([O]C(C)=O)[O]C(C)=O", "Potency": "inactive"}, {"smiles": "Clc1c(Cl)c(Cl)c(Cl)c(Cl)c1Cl", "activity change, negative = inhibition": "4.21% [at 10.5 µM]"}, {"smiles": "C[C@H]1[C@H](c2ccc(Cl)cc2)SC(=O)N1C(=O)NC1CCCCC1", "Potency": "7.96 µM (active)"}, {"smiles": "CC[C@H](C)[C@H]1O[C@]2(C=C[C@@H]1C)C[C@@H]1C[C@@H](C/C=C(\\C)[C@@H](O[C@H]3C[C@H](OC)[C@@H](O[C@H]4C[C@H](OC)[C@@H](NC)[C@H](C)O4)[C@H](C)O3)[C@@H](C)/C=C/C=C3\\CO[C@@H]4[C@H](O)C(C)=C[C@@H](C(=O)O1)[C@]34O)O2", "Potency": "1.59 µM (active)"}, {"smiles": "COP(=S)(NC(C)C)Oc1ccc(C)cc1[N+](=O)[O-]", "note": "(stereo not given)", "Potency": "0.633 µM (active)"}, {"smiles": "COCCC#N", "Potency": "inactive"}, {"smiles": "CCCCCON=O", "Potency": "inactive"}, {"smiles": "C#CCC1=C(C)C(OC(=O)C2C(C=C(C)C)C2(C)C)CC1=O", "note": "(stereo not given)", "Potency": "8.88 µM (active)"}, {"smiles": "O=c1[nH]c2cc(Cl)ccc2n1C1CCNCC1", "Potency": "inactive"}, {"smiles": "CSC1=N[C@@](C)(c2ccccc2)C(=O)N1Nc1ccccc1", "Potency": "31.7 µM (active)"}, {"smiles": "O=c1[nH]c(Cl)c(Cl)cc1Cl", "Potency": "inactive"}, {"smiles": "CC(Cc1ccc(O)cc1)NCC(O)c1cc(O)cc(O)c1", "note": "(stereo not given)", "Potency": "inactive"}, {"smiles": "CCC(C)Br", "note": "(stereo not given)", "Potency": "inactive"}, {"smiles": "COc1ccc2[nH]cc(CCN(C(C)C)C(C)C)c2c1", "Potency": "inactive"}, {"smiles": "Cc1ccc2cc3c(ccc4ccccc43)c3c2c1CC3", "Potency": "8.96 µM (active)"}, {"smiles": "c1csc(-c2ccc(-c3cccs3)s2)c1", "Potency": "inactive"}, {"smiles": "BrCC(Br)(Br)Br", "Potency": "inactive"}, {"smiles": "Cc1ccn2nc(S(=O)(=O)Nc3c(F)cccc3F)nc2n1", "Potency": "inactive"}, {"smiles": "N#Cc1c[nH]cc1-c1cccc2c1OC(F)(F)O2", "Potency": "inactive"}, {"smiles": "CN/C(=N\\[N+](=O)[O-])NCc1cnc(Cl)s1", "Potency": "inactive"}, {"smiles": "O=C(Nc1ccc(F)cc1F)c1cccnc1Oc1cccc(C(F)(F)F)c1", "Potency": "inactive"}, {"smiles": "O=Cc1ccccc1", "Potency": "inactive"}]}]}
